From PubChem BioAssay
D2 PAM-1: human D2 receptor positive allosteric modulation | P14416 | DiscoveRx D2 beta-arrestin cells, luminescence, 90 min; 100% = 57 uM dopamine signal | potentiation, % (test concentration not listed) | 360,000 tested, 0.23% active; in the data active means potentiation above about 50%; inconclusive means mostly about 30% to 49%
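PathHunter D2 cells, attached overnight at 37 deg C, received compound in DMSO plus dopamine at EC20 (50 nM final) for 90 min at 37 deg C. Beta-arrestin recruitment was read as luminescence after 1 h with detection reagent at ambient temperature.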
D2 PAM-2: positively modulates the human D2 dopamine receptor allosterically; potentiation, % at 10 µM; 340,000 tested, 0.34% active; P14416; AID 485347; HEK293 T-REx D2, calcium flux, EC20 dopamine potentiation;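 active means potentiation over 3 SD above the plate norm, cut at about 30% in these data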
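Cells plated with tetracycline inducer and held overnight at 30 C; calcium dye loaded 30–90 min at room temperature; baseline taken, compound added and read 180 s; EC20 dopamine then added and read 180 s.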
D2 ag-1: D2 dopamine receptor (human) agonism; 340,000 tested, 0.53% active; HEK293 T-REx D2 cells, calcium flux agonist mode; activation, % at 2 µM; P14416;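 active means activation over 3 SD above normal in the single-dose calcium agonist read, cut at about 30% in these data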
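Agonism scored from kinetic calcium signal (1 read/sec, 180 s) following compound pin transfer, after a 10 s baseline. Cells: HEK293 Trex line expressing inducible D2 receptor coupled to calcium, dye-loaded after overnight culture at 30 C.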
D2 ag-2: human D2 receptor agonism in beta-arrestin assay. DiscoveRx PathHunter D2 beta-arrestin, luminescence, 90 min; 100% = 57 uM dopamine signal. 360,000 tested, 0.084% active. P14416. AID 624465. activation, % (concentration not given with the values); in the data active means activation above about 40%; inconclusive means between about 15% and that limit
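DiscoveRx PathHunter D2 beta-arrestin cells (2,100/well) attached overnight, then compound-stimulated 90 min at 37 C in HBSS/10 mM HEPES/0.1% Tween-20 buffer; beta-galactosidase complementation read by luminescence after 1 h at ambient temperature. Dopamine 57 uM final (EC100) as control.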
D2 antag: antagonists of human D2 dopamine receptor | HEK293 TREx D2 cells, calcium flux, dopamine EC80 | inhibition, % at 10 µM | 340,000 tested, 2% active | AID 485344; in the data active means inhibition above about 30%; inactive means below that, where a call was filed
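Tetracycline-induced HEK293 TREx cells expressing D2 receptor forced-coupled to calcium signalling, loaded with no-wash calcium dye. Compounds added and calcium flux read 180 s, then dopamine added at EC80 and read a further 180 s.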
Hits are given with their value; - = inactive; ? = inconclusive; . = no result shown. Most compounds without a hit are left out; they make up all but 2.4% or so of the library.

SMILES	D2 PAM-1	D2 PAM-2	D2 ag-1	D2 ag-2	D2 antag
CCCNC(=O)c1cnc2c(-c3ccc(OCC)c(OCC)c3)c(C)nn2c1-c1ccccc1	.	-	-	.	.
c1ccc2c(c1)nnn2-c1ncnc2sc3c(c12)CCCC3	-	-	-	-	31
O=C(NCc1ccccc1F)C1CCN(Cc2cc3ccccc3n2Cc2cccc(Cl)c2)CC1	.	-	-	.	.
C=CCc1ccc(OCCCNCc2ccccc2)c(OC)c1	-	-	-	-	62
COc1ccc(OC)c(NC(=O)C2(C)CCN2C(=O)C(C)(C)c2ccccc2)c1 (stereo not drawn)	-	.	.	-	.
COCCSc1ccccc1C(=O)N1CCN(c2ccccc2OC)CC1	-	-	-	-	38
COc1ccc(C(CNC(=O)COc2ccc(C)cc2)N2CCCCC2)cc1 (stereo not drawn)	.	-	-	.	.
Cc1ccc(Cn2cc(S(=O)(=O)c3ccccc3)c(=O)c3cc(F)c(N4CCOCC4)cc32)cc1	.	-	-	.	.
CCOC(=O)c1c(C)n(-c2ccc(C)cc2)c2c(C(C(C)=O)C(=O)O)c(Br)c(O)c(O)c12 (stereo not drawn)	70.0	-	-	?	-
CN(C)Cc1nc2c(c(=O)[nH]1)C1(CCCCC1)Cc1ccccc1-2	-	-	-	-	37
Cc1ccc(S(=O)(=O)N(CC(=O)NCc2ccco2)C2CCCCC2)cc1	-	-	-	-	-
CCc1ccc(-c2cc3c(N4CCN(c5ccccc5)CC4)nccn3n2)cc1	.	-	-	.	.
COc1cc(Cn2c3ccc(NC(=O)CCc4ccc(O)cc4)cc3c(=O)n2C)ccc1F	-	.	.	-	.
O=C(COc1ccccc1)N/N=C/c1sc(=O)n(Cc2cccc(C(=O)O)c2)c1Cl	-	-	-	-	44
O=c1[nH]c(NCCCO)nc2c1C1(CCCC1)Cc1ccccc1-2	-	-	-	-	-
Cc1c(C(=O)N(C)c2cccc(C(F)(F)F)c2)sc2nc3n(c(=O)c12)CCCCC3	.	-	-	.	.
CN(c1ccccc1)S(=O)(=O)c1cccc(NC(=O)CC(C)(C)C)c1	-	-	-	-	-
CC1CCN(CCn2c(=S)[nH]c3ccccc3c2=O)CC1	-	-	-	-	30.6
